# Test results from PubChem BioAssay AID2603 (Johns Hopkins Ion Channel Center, 2010).
# Results with a measured potency or affinity are listed apart. The source made the active and inactive calls.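 Rule for the calls: active = a compound that raises KCNQ2 potassium channel current at -35 mV at one or more tested doses; inactive = no rise at any dose.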
# Molecular target: Potassium voltage-gated channel subfamily KQT member 2 (Rattus norvegicus) (UniProt O88943)
# Assay: KCNQ2 channel potentiators, dose response, mechanism study for KCNQ2 potentiator project, cell-based, automated electrophysiology (AID 2603)
# Conditions: KCNQ2-CHO cells, automated patch clamp current potentiation; at 30 µM (top of the series)
# Sequence of Potassium voltage-gated channel subfamily KQT member 2 (Rattus norvegicus) (O88943 whole entry, looked up): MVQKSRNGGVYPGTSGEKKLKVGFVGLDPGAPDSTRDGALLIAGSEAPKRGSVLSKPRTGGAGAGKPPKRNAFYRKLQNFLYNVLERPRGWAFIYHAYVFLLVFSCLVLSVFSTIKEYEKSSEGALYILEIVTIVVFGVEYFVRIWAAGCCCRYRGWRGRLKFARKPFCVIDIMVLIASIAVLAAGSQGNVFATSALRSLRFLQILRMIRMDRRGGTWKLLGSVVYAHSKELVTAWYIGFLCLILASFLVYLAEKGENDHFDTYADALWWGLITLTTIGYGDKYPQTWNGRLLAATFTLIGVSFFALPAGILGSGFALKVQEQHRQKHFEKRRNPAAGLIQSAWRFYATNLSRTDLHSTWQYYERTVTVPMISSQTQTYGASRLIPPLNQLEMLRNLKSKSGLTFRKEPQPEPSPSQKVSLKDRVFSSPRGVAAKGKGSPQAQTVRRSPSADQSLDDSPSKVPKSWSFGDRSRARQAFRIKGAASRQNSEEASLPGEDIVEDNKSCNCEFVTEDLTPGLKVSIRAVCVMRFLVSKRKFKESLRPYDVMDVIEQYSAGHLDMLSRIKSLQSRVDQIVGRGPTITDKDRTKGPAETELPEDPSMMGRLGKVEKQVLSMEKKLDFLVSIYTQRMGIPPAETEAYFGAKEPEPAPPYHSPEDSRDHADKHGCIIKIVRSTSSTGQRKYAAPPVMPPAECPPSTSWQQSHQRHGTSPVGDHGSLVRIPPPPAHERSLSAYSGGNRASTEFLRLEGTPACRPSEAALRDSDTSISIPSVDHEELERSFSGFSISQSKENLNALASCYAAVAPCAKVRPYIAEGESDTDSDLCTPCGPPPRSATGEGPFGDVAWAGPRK
Structure (SMILES),outcome,potentiation
CC1(C)CCc2cc(-c3ccn(S(=O)(=O)c4ccccc4Cl)n3)ccc2O1,inactive,–
Nc1cc(N2CCCCC2)c(Cl)cc1[N+](=O)[O-],inactive,–
Cc1nn(-c2cccc(C(F)(F)F)c2)c(Cl)c1/C=N/Nc1cccc(C(=O)O)c1,inactive,–
O=C(Cc1ccccc1)Nc1cccc(N2CCCC2)c1,inactive,–
CCC(O)(CC)C(=O)N(Nc1ccc(C)cc1)c1ccc(C)cc1,–,62.7
S=C(NCCc1cccc(Cl)c1)NCc1ccccc1,inactive,–
CC(C)c1ccc2nc(NC(=O)C3CC3)sc2c1,inactive,–
CC1=C(C)/C(=N\OS(=O)(=O)c2ccccc2)C=CC1=O,inactive,–
COc1cc(C)c(C(=O)Oc2cc(C)c(C(=O)O)c(O)c2)c(O)c1,–,72.4
Oc1c(Br)cc(Br)cc1C=Nc1ccc2[nH]ncc2c1,inactive,–
CCCCCC/C(C)=C1/SC(=S)NC1=O,inactive,–
O=C(O)c1cc(NN=C2c3ccccc3-c3ccccc32)ccc1Cl,–,81.9
Cc1ccc(C(C2=C(O)CC(C)(C)CC2=O)C2C(=O)CC(C)(C)CC2=O)o1 (configuration not stated),inactive,–
Cc1ccc(C(=O)NC2(O)C(=O)c3ccccc3C2=O)cc1C,inactive,–
COc1ccc(C(=O)CCS(=O)(=O)c2ccc(F)cc2)cc1OC,inactive,–
CC1=C(C(=O)OCC2CCCCC2)C(c2cccc(O)c2)NC(=O)N1 (configuration not stated),–,57
O=c1c(O)c(-c2cccs2)oc2ccc(Cl)cc12,inactive,–
